# The full list was thinned out, with hits kept by preference.
# LmPK inhibitor – inhibitors of Leishmania mexicana pyruvate kinase. purified LmPK, Kinase-Glo ATP luminescence, 1 h. Potency, µM (titrated, usually from 57.5 µM), most hits filed as inhibitors. 290,000 tested, 0.37% active. AID 1721
#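 0.1 nM LmPK, 0.5 mM PEP, 0.1 mM ADP; 50 mM imidazole pH 7.2, 7 mM MgCl2, 50 mM KCl; 1 h RT. Kinase-Glo luminescence readout, normalized to no-enzyme (full inhibition) and uninhibited wells.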
# CHX counter – affects cycloheximide protein synthesis inhibition readout, counter-screen. cell reporter, cycloheximide protein synthesis inhibition counterscreen. max response, %. 300,000 tested, 12% active; in the data active = max response mostly above about 13%, no sharp cut-off; inactive = mostly below about 14%; note: read at 38.3 µM for the half of the compounds with a filed dose
# Giardia FBPA inh-1 – inhibitors of Giardia lamblia fructose-1,6-bisphosphate aldolase | A8B2U2 | purified Giardia FBPA | Potency, µM (series often up to 59.6 µM), most hits filed as inhibitors | 290,000 tested, 0.71% active | AID 2451; note: nearly all actives have a fitted effect of over 55% in size
#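 Giardia FBPA (40 nM reagent) was preincubated 10 min at RT with compound (up to 57.5 uM final), then substrate plus GAPDH/TPI/NAD/arsenate coupling system with diaphorase/resazurin was added; resorufin fluorescence (525/598 nm) was read after 20 min.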
# TbPYK inhibitor – inhibitors of Trypanosoma brucei pyruvate kinase. Q57TT1. Potency, µM (titrated, usually from 76.8 µM), actives largely listed as inhibitors. 410,000 tested, 0.12% active. AID 624173. TbPYK enzyme, Kinase-Glo Plus ATP luminescence, 45 min; note: nearly all actives have a fitted effect of over 50% in size
#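 Screened from lowest to highest concentration, compounds were pinned into TbPYK/substrate mixtures, and ADP (130 uM final) was added. Plates sat at room temperature for 45 min prior to Kinase-Glo Plus detection by luminescence.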
# Shiga toxin inh – inhibitors of Shiga toxin in Vero cells; Vero cells, Shiga toxin protein synthesis inhibition reporter; inhibition, % at 38.7 µM; 290,000 tested, 9.2% active; in the data active = inhibition mostly above about 28%, no sharp cut-off; inactive = mostly below about 43%
# RE007 growth inh – less growth of the S. pombe RE007 Vpr strain; S. pombe RE007 Vpr strain, BacTiter-Glo ATP luminescence, 24 h; Potency, µM (top dose mostly 92.2 µM), usual class: inhibitors; 360,000 tested, 0.21% active; AID 651644; active = well fitted falling curve with a large enough effect; inconclusive = small, poorly fitted or top-dose-only effect; inactive = no such curve, though single readings can be large or run the other way; note: nearly all actives have a fitted effect of over 50% in size
#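 Fission yeast RE007 carrying one integrated HIV-1 vpr copy, seeded at OD 0.01 in PMG+AL medium with 23 nL pinned compound. Grown 24 h at 30 degrees; viability read by BacTiter-Glo luminescence after 5 min.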
# Giardia growth – Giardia lamblia growth inhibition; shares compounds with Giardia FBPA inh-1; Giardia lamblia trophozoite growth inhibition; Potency, µM (doses to about 57.5 µM), hits mostly inhibitors; 1,500 tested, 5% active; AID 2785;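 note: trophozoites exposed to compound for 48 h at 37 °C; nearly all actives have a fitted effect of over 70% in size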
# Mammalian tox – toxic to mammalian cells in Giardia aldolase counter-screen. shares compounds with Giardia FBPA inh-1. Potency, µM (highest dose often 57.5 µM), actives largely listed as inhibitors. AID 2786. 1,500 tested, 4% active. mammalian cell viability counter-screen, qHTS;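 note: Chinese hamster ovary cells used as mammalian cytotoxicity surrogate; viability measured as cellular ATP by luminescence; compound exposure lasted 48 h before reading; nearly all actives have a fitted effect of over 60% in size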
# Giardia FBPA inh-2 – confirmation of Giardia fructose-bisphosphate aldolase inhibitors. shares compounds with Giardia FBPA inh-1. purified Giardia aldolase enzyme activity, qHTS. Potency, µM (series often up to 57.5 µM), most hits filed as inhibitors. 1,500 tested, 5% active; note: nearly all actives have a fitted effect of over 45% in size
# Rabbit FBPA inh – selectivity test for Giardia aldolase inhibitors: rabbit aldolase. Rabbit muscle FBPA enzyme inhibition, selectivity counter-screen. AID 2794. Potency, µM (doses to about 57.5 µM), actives largely listed as inhibitors. 1,500 tested, 4% active. shares compounds with Giardia FBPA inh-1; note: nearly all actives have a fitted effect of over 60% in size
# Target sequence (P00883 whole entry, looked up): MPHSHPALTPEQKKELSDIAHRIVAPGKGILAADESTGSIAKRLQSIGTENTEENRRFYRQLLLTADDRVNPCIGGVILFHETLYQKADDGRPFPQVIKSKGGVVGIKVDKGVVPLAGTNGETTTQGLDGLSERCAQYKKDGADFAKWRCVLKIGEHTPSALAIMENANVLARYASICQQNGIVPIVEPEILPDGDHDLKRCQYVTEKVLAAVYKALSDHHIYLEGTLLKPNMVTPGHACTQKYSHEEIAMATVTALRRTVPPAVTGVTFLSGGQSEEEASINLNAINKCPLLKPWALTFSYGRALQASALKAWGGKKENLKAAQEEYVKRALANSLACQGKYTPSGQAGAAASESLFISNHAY
# GAPDH coupling – counter-screen for Giardia aldolase inhibitors: GAPDH coupling enzyme; 1,500 tested, 6% active; Potency, µM (titrated, usually from 57.5 µM), most hits filed as inhibitors; GAPDH coupling enzyme counterscreen, biochemical, qHTS; shares compounds with Giardia FBPA inh-1; AID 2795; note: nearly all actives have a fitted effect of over 55% in size
# Hits are given with their value; 0 = inactive; ? = inconclusive; - = no result given; [ ] = dose if it differs, or a comment. Unless noted, calls come from the whole dose curve; as a rule, active = well fitted curve in the direction sought with a large enough effect; inconclusive = small, poorly fitted or top-dose-only effect, or another doubt; inactive = no such curve, though single readings can be large; an effect the other way counts as inactive or inconclusive.
SMILES,LmPK inhibitor,CHX counter,Giardia FBPA inh-1,TbPYK inhibitor,Shiga toxin inh,RE007 growth inh,Giardia growth,Mammalian tox,Giardia FBPA inh-2,Rabbit FBPA inh,GAPDH coupling
CCOC(=O)c1cccc(NC(=S)NC(=O)c2cccnc2)c1,0,0,10µM,0,0,0,0,0,0,0,0
CCN(CC(=O)NCc1ccccc1Cl)CC(=O)Nc1c(F)cccc1F,0,0,18µM,0,0,0,0,0,0,0,0
CCCCCc1c(O)c2ccccc2[nH]c1=O,0,0,0,0,0,0,-,-,-,-,-
CCN1/C(=C2\C(=O)N(C)C(=S)N2C)C=Cc2ccccc21,?,0,0,?,0,0,-,-,-,-,-
O=C(Nc1ccn(C2CC(OC(=O)c3ccccc3)C(CO)O2)c(=O)n1)c1ccccc1 (stereo unspecified),0,0,0,0,0,0,-,-,-,-,-
COc1ccc(-c2cc(=O)[nH]c(=S)[nH]2)cc1,0,0,16µM,0,0,0,?,0,0,0,0
COc1ccc(N2CCN(C(=S)NCCc3ccccc3)CC2)cc1,-,-,-,0,-,0,-,-,-,-,-
CC(=O)N[C@@H]1C(O[C@H]2O[C@H](C(=O)O)C(O)[C@H](O)[C@H]2O)[C@H](O)[C@@H](CO)O[C@H]1O[C@@H]1C(C(=O)O)O[C@@H](O[C@H]2[C@H](O)[C@@H](CO)OC(O)[C@@H]2NC(C)=O)[C@H](O)[C@H]1O (stereo partly specified),-,-,-,0,-,-,-,-,-,-,-
CC1=C(C(=O)OC2CCCC2)C(c2ccc(F)cc2F)CC(=O)N1 (stereo unspecified),-,-,-,0,-,-,-,-,-,-,-
Cc1cccc(C)c1OCCCn1ccnc1,0,0,22µM,0,0,0,0,0,0,0,0
COCc1cc(=O)[nH]c(Nc2nc3ccccc3o2)n1,0,61,10µM,0,65,0,0,?,0,0,?
CC(C)(C)c1ccccc1OCCCCCn1ccnc1,0,0,18µM,0,0,0,0,0,0,0,0
CCOC(=O)c1ccc(OCCN2C[C@H](O)[C@@H](O)[C@H](O)[C@H]2CO)cc1,-,-,-,0,-,-,-,-,-,-,-
COC/C=C/C1=CC2=CC(=O)C(C)(OC(=O)c3cnc4ccccc4n3)C(=O)C2=CN1CCN1CCOCC1 (stereo unspecified),0[11.5 µM],0,16µM,0,0,0,0,0,?,?,?
O=C(CCl)c1ccc2c(c1)CCN2C(=O)C1CC1,0,0,0,-,0,-,-,-,-,-,-
CCCCc1nn2c(C)c(-c3ccc(OCC)cc3)nc2s1,-,-,-,0,-,-,-,-,-,-,-
O=C(NN1C(=O)CSC1=S)c1cccnc1,0,0,16µM,0,0,0,0,0,0,0,0
Cc1cc(C)nc(N/N=C/c2ccc(Cl)cc2)n1,0,13,11µM,0,0,0,0,0,0,0,0
CCCN1CCN(CCCNC(=O)c2ccc3c(c2)sc2nc(-c4ccc(OC)cc4)cn23)CC1,-,-,-,0,-,-,-,-,-,-,-
Cc1cc(-c2ccco2)c(C#N)c2nc3ccccc3n12,0,0,1.3µM,0,0,0,0,0,?,?,?
N#CCCN(Cc1cccnc1)C(=S)NC(=O)c1ccc(S(=O)(=O)N2CCCC2)cc1,0,0,7.9µM,?,0,0,0,0,0,0,0
COc1ccc(CCNC(=O)Cn2c(=O)n(-c3cc(OC)c(OC)c(OC)c3)c(=O)c3ccccc32)cc1OC,-,-,-,0,-,-,-,-,-,-,-
Cc1nc2c(=O)n(C)c(=O)nc-2n(C)n1,0,0,?,0,0,?,5µM,16µM,4µM,4µM,2.2µM
CCN1CCN(CC(=O)Nc2cc3c(cc2C(C)=O)OCO3)CC1,0,0,13µM,0,0,0,0[10.4 µM],0,0,0,0
CC(C)(C)N(CC#CCC(O)(c1ccccc1)c1ccccc1)CCO,0,0,20µM,0,0,0,0,0,0,0,0
Cn1c(CNC(=O)c2ccco2)nnc1SCC(=O)Nc1ccccc1Cl,-,-,-,0,-,0,-,-,-,-,-
